The results in this text go back to PubChem BioAssay (NCI).

Compounds without any hit were thinned out: in the full panel of roughly 83,000, 20% have a hit.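 Each cell line was grown in a 96-well plate and treated with one concentration of compound for 48 hours. Values below 10 were considered active.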 Values without a mark were called inactive. Active and inactive are the calls of the source.

Among the test systems are NCI-H23 lung; NCI-H226 lung; NCI-H322M lung; HOP-62 NSCLC; NCI-H460 lung; HOP-92 NSCLC; NCI-H522 lung; A549/ATCC NSCLC; 786-0 renal; COLO 205 colon; DU-145 prostate; K-562 leukemia; MALME-3M melanoma; MDA-MB-231 breast; SF-268 CNS; SF-295 CNS; SF-539 CNS; UACC-257 melanoma.
Common to all, as to experiment: NCI-60 one-dose screen, 48 h (100 = growth as untreated, 0 = no growth, -100 = all killed)
Details in all cases: 10 µM unless noted

As for `CCOC(=O)c1sc(-c2ccc(OS(=O)(=O)c3ccc(C(C)(C)C)cc3)c(C=O)c2)nc1C`, the growth with NCI-H23 lung is 33.3%; in the experiment with NCI-H226 lung it was 48.5%; in the experiment with NCI-H322M lung it was 93.7%; in the experiment on HOP-62 NSCLC, 52%; with NCI-H460 lung, 41.7%; with HOP-92 NSCLC it was 21.1%. In addition, the growth with NCI-H522 lung was 22.1%; in the experiment on A549/ATCC NSCLC, 84.9%; with 786-0 renal, 47.2%; in the experiment on COLO 205 colon, 72.7%; in the experiment on DU-145 prostate, 43.8%; with K-562 leukemia it was 16.1%. Also, the growth is 45.1% in the experiment with MALME-3M melanoma; 53.7% with MDA-MB-231 breast; 32.9% in the experiment with SF-268 CNS; 28.6% with SF-295 CNS; 45.6% with SF-539 CNS; 52% in the experiment on UACC-257 melanoma.
As for `Clc1ccc(/C=C/c2nc(Nc3ccc(Cl)cc3)c3ccccc3n2)cc1`, the growth in the experiment with NCI-H23 lung was 93.1%; in the experiment with NCI-H226 lung, 92.6%; in the experiment with NCI-H322M lung, 96.4%; with HOP-62 NSCLC it was 120%; in the experiment on NCI-H460 lung, 103%; in the experiment on HOP-92 NSCLC, 107%. The growth in the experiment on NCI-H522 lung is 90.8%; in the experiment on A549/ATCC NSCLC it was 102%; in the experiment on 786-0 renal it was 102%; in the experiment with COLO 205 colon it was 112%; in the experiment with DU-145 prostate, 118%; in the experiment with K-562 leukemia it was 103%. Besides, the growth was 105% with MALME-3M melanoma; 93.7% in the experiment on MDA-MB-231 breast; 102% with SF-268 CNS; 100% with SF-295 CNS; 96.1% in the experiment with SF-539 CNS; 98.9% in the experiment with UACC-257 melanoma.
In the case of `COc1ccc(-n2sc(=O)n(Cc3ccc(COC(=O)C(C)c4ccc(CC(C)C)cc4)cc3)c2=O)cc1` (centres undefined), the growth in the experiment on NCI-H23 lung was 78.1%; in the experiment on NCI-H226 lung it was 68.2%; in the experiment on NCI-H322M lung, 94.9%; in the experiment with HOP-62 NSCLC, 66.8%; with NCI-H460 lung, 76.4%; with HOP-92 NSCLC, 19.2%. The growth in the experiment on NCI-H522 lung is -32.9% (active); in the experiment on A549/ATCC NSCLC, 80.8%; in the experiment with 786-0 renal, 57.3%; in the experiment with COLO 205 colon, -10.9% (active); in the experiment with DU-145 prostate it was 43.9%; with K-562 leukemia, -11.6% (active). The growth is -49.4% (active) with MALME-3M melanoma; 62.4% in the experiment with MDA-MB-231 breast; 71.9% with SF-268 CNS; 97.2% in the experiment on SF-295 CNS; 26.8% with SF-539 CNS; 54.9% in the experiment on UACC-257 melanoma.
Take `C=C1C(=O)O[C@H]2[C@H]1CC/C(COC(=O)/C=C\C(=O)NCc1ccc(Cn3c(=O)sn(-c4ccc(OC)cc4)c3=O)cc1)=C\CC[C@@]1(C)O[C@@H]21`: the growth is -69.9% (active) in the experiment on NCI-H23 lung; -65.9% (active) with NCI-H226 lung; 32.4% with NCI-H322M lung; -20.4% (active) with HOP-62 NSCLC; -65.5% (active) with NCI-H460 lung; -65% (active) with HOP-92 NSCLC. Moreover, the growth with NCI-H522 lung was -45.2% (active); in the experiment with A549/ATCC NSCLC, 12.6%; in the experiment with 786-0 renal it was -57.9% (active); with COLO 205 colon it was -45.9% (active); with DU-145 prostate it was -84% (active); in the experiment with K-562 leukemia, 0.146% (active). Besides, the growth is -92% (active) in the experiment on MALME-3M melanoma; -89.6% (active) with MDA-MB-231 breast; -78.3% (active) in the experiment with SF-268 CNS; 55% with SF-295 CNS; -99.3% (active) with SF-539 CNS; -62.2% (active) in the experiment with UACC-257 melanoma.
With `COc1ccc(/C=C2\COc3ccc(O)cc3C2=O)c(OC)c1`, the growth with NCI-H23 lung is 83.4%; in the experiment on NCI-H226 lung, 104%; in the experiment on NCI-H322M lung it was 86.5%; in the experiment with HOP-62 NSCLC, 56.3%; in the experiment with NCI-H460 lung, 40.6%; in the experiment on HOP-92 NSCLC, 79.5%. In addition, the growth in the experiment on NCI-H522 lung is 39.1%; in the experiment with A549/ATCC NSCLC, 51.6%; with 786-0 renal, 91.2%; in the experiment on COLO 205 colon it was 108%; in the experiment with DU-145 prostate, 65.8%; in the experiment on K-562 leukemia, 12.4%. Also, the growth with MALME-3M melanoma is 60.9%; in the experiment on MDA-MB-231 breast it was 60.9%; with SF-268 CNS, 70.2%; in the experiment with SF-295 CNS, 80.1%; with SF-539 CNS, 57.5%; with UACC-257 melanoma, 74.8%.
With `O[C@H]1CO[C@H]2[C@@H]1OC[C@@H]2Oc1ccc(Nc2nc(Nc3ccc(F)c(Cl)c3)ncc2F)cc1Cl`, the growth with NCI-H23 lung is 101%; in the experiment on NCI-H226 lung, 96.9%; in the experiment on NCI-H322M lung, 101%; with HOP-62 NSCLC, 118%; with NCI-H460 lung, 106%; in the experiment on HOP-92 NSCLC it was 101%. The growth was 98.4% with NCI-H522 lung; 102% in the experiment with A549/ATCC NSCLC; 97.7% in the experiment on 786-0 renal; 116% in the experiment with COLO 205 colon; 117% with DU-145 prostate; 115% in the experiment with K-562 leukemia. For the same compound, the growth was 100% in the experiment on MALME-3M melanoma; 95.4% with MDA-MB-231 breast; 103% in the experiment on SF-268 CNS; 92.1% with SF-295 CNS; 95% in the experiment with SF-539 CNS; 106% in the experiment on UACC-257 melanoma.
For `Cc1nc(Nc2ccc(S(=O)(=O)Nc3cc(C)on3)cc2)c2ccccc2n1`, the growth in the experiment with NCI-H23 lung is 107%; in the experiment on NCI-H226 lung it was 99.7%; in the experiment with NCI-H322M lung, 104%; with HOP-62 NSCLC, 101%; with NCI-H460 lung, 112%; in the experiment on HOP-92 NSCLC, 89%. The growth in the experiment on NCI-H522 lung was 86.3%; with A549/ATCC NSCLC, 108%; in the experiment with 786-0 renal it was 98.3%; in the experiment with COLO 205 colon, 116%; with DU-145 prostate it was 112%; with K-562 leukemia, 99.9%. In addition, the growth in the experiment with MALME-3M melanoma was 93.2%; in the experiment on MDA-MB-231 breast it was 108%; with SF-268 CNS, 99.5%; in the experiment with SF-295 CNS it was 95.4%; in the experiment on SF-539 CNS, 97.6%; with UACC-257 melanoma it was 103%.
Consider `COc1ccc(OC)c(/C=C2\COc3ccc(O)cc3C2=O)c1`, for which the growth with NCI-H23 lung is 104%; with NCI-H226 lung, 98.5%; in the experiment on NCI-H322M lung it was 92.3%; with HOP-62 NSCLC, 108%; in the experiment with NCI-H460 lung it was 101%; in the experiment on HOP-92 NSCLC it was 93.7%. In addition, the growth is 38% in the experiment with NCI-H522 lung; 101% with A549/ATCC NSCLC; 96.4% in the experiment on 786-0 renal; 109% in the experiment on COLO 205 colon; 107% in the experiment with DU-145 prostate; 9.33% (active) in the experiment with K-562 leukemia. Further, the growth is 81.9% with MALME-3M melanoma; 98.3% in the experiment with MDA-MB-231 breast; 99.2% in the experiment on SF-268 CNS; 102% in the experiment with SF-295 CNS; 90.5% with SF-539 CNS; 99.4% in the experiment with UACC-257 melanoma.
